# IL1B secr inh: qHTS for Inhibitors of Inflammasome Signaling: IL-1-beta AlphaLISA Primary Screen. 4.7% of 360,000 active. AID 743279, 2014. THP-1 LPS/ATP IL-1B secretion, AlphaLISA, 16 h; active compounds read low. activity change, % at 57.5 µM; in the data active = activity change below about -50%; inconclusive = mostly about -30% to -49%; note: % is set by controls: 0 for no effect and ±100 for the full control effect
#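 Secreted IL-1B measured by AlphaLISA bead assay after 16 h compound exposure of THP-1 cells; compounds (final up to 57.5 uM) added 1 h before LPS (250 ng/mL) and ATP (1.25 mM) stimulation; lower signal means less secretion.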
# TDP1 block: qHTS Assay for Inhibitors of Tyrosyl-DNA Phosphodiesterase (TDP1); Tyrosyl-DNA phosphodiesterase 1 (Homo sapiens), Q9NUW8; recombinant TDP1, AlphaScreen DNA substrate cleavage; Potency, µM (titrated, usually from 130 µM), inactives show at the top dose activity change, negative = inhibition, usual class: inhibitors; 0.28% of 350,000 active; AID 485290, 2010; note: potency is the fitted concentration of half-maximal effect; % is set by controls: 0 for no effect and ±100 for the full control effect; nearly all actives have a fitted effect of over 40% in size
# Target sequence (Q9NUW8 whole entry, looked up): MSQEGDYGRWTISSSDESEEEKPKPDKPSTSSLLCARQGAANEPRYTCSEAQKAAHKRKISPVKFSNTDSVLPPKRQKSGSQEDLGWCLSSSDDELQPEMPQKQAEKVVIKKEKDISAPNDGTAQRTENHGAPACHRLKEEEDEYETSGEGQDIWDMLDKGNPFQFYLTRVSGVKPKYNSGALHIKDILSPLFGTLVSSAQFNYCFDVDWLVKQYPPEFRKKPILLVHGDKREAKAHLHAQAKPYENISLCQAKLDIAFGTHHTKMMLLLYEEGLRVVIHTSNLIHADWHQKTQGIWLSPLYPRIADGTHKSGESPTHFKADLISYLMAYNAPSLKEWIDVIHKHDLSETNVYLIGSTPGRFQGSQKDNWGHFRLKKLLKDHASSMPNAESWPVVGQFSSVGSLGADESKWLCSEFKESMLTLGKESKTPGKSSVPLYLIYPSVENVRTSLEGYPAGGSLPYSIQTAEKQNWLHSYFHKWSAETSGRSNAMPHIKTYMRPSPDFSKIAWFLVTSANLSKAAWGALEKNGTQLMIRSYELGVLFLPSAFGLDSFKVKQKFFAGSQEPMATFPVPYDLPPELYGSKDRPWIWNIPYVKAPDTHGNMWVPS
#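 Enzyme-compound mixtures sat 15 min at room temperature, followed by a 5 min reaction with 15 nM final substrate and 10 min with AlphaScreen beads. Recombinant human Tdp1 was used at 1 nM final.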
# DT40 TDP1 CPT: qHTS for Inhibitors of human tyrosyl-DNA phosphodiesterase 1 (TDP1): qHTS in cells in presence of CPT; chicken DT40 Tdp1-/-;hTDP1 cells + 20 nM CPT, ATP luminescence, 48 h; 12% of 420,000 active; AID 686979, 2013; Potency, µM (doses to about 46.2 µM), for inactives: at the top dose activity change, negative = growth inhibition, hits mostly inhibitors; note: potency is the fitted concentration of half-maximal effect; % is set by controls: 0 for no effect and ±100 for the full control effect; nearly all actives have a fitted effect of over 55% in size
#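 Chicken DT40 Tdp1-/- cells stably complemented with human TDP1 were seeded at 400 cells/well in medium containing 20 nM camptothecin, exposed to pin-transferred compounds, and grown at 37 °C for at least 48 hr. Viability was read as ATP luminescence.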
# TGFb inhibitor: qHTS for Inhibitors of TGF-b; HepG2 CAGA-GFP TGF-b/SMAD3 reporter, GFP fluorescence, 18 h; TGF-beta stimulated, 500 pg/mL final; Potency, µM (titrated, usually from 46.1 µM), for the others: top-dose activity, negative = inhibition, usual class: inhibitors; 1.2% of 410,000 active; AID 588855, 2011; note: potency is the fitted concentration of half-maximal effect; % is set by controls: 0 for no effect and ±100 for the full control effect; nearly all actives have a fitted effect of over 65% in size
#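 Per well, imaged GFP fluorescence of HEPG2 CAGA-GFP cells gives the signal; cells get compound, then TGF-beta (500 pg/mL final), 18 h at 37 degrees C; %Activity versus -TGF-beta and +DMSO controls.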
# DT40 TDP1 no CPT: qHTS for Inhibitors of human tyrosyl-DNA phosphodiesterase 1 (TDP1): qHTS in cells in absence of CPT | DT40 Tdp1-/- hTDP1 cells, no CPT, ATP luminescence, 48 h | Potency, µM (series often up to 46.2 µM), inactives show at the top dose activity change, negative = growth inhibition, hits mostly inhibitors | 15% of 420,000 active | AID 686978, 2013; note: potency is the fitted concentration of half-maximal effect; % is set by controls: 0 for no effect and ±100 for the full control effect; nearly all actives have a fitted effect of over 55% in size
#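 DT40 Tdp1-/-;hTDP1 cells, no CPT (DMSO vehicle only), 400 cells/well; compounds pin-transferred; ≥48 hr, 37 °C; CellTiter-Glo 30 min RT dark, luminescence read.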
# HepG2 tox-1: qHTS for Inhibitors of TGF-b: Cytotox Counterscreen; AID 588856, 2011; Potency, µM (top dose mostly 46.1 µM), without a hit: at the top dose activity change, negative = cytotoxicity, actives largely listed as cytotoxic; 0.76% of 410,000 active; HepG2 CAGA-GFP viability, ATP luminescence, 18 h; note: potency is the fitted concentration of half-maximal effect
#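 HepG2 CAGA-GFP cells (1000/well, DMEM with 1% FBS) received compound, then TGF-beta at 500 pg/mL final, and were incubated 18 hours at 37 degrees C. Viability was read by CellTiter-Glo luminescence. Media-only wells were set as complete cell-killing and DMSO as no toxicity.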
# TGFb CAGA inh: qHTS for Inhibitors of TGF-b: Confirmation of Cherry Picks; 63% of 1,600 active; Potency, µM (doses to about 46.1 µM), inactives show at the highest dose activity, negative = inhibition, actives largely listed as inhibitors; shares compounds with TGFb inhibitor; AID 720534, 2013; HepG2 CAGA-GFP TGF-b reporter, GFP fluorescence, 18 h; cells stimulated with TGF-beta, 500 pg/mL; note: potency is the fitted concentration of half-maximal effect; % is set by controls: 0 for no effect and ±100 for the full control effect; nearly all actives have a fitted effect of over 65% in size
# HepG2 tox-2: qHTS for Inhibitors of TGF-b: Cytotox Counterscreen for Cherry Picks | shares compounds with TGFb inhibitor | HepG2 CAGA-GFP viability, ATP luminescence, 18 h; cells stimulated with TGF-beta, 500 pg/mL | 27% of 1,600 active | Potency, µM (doses to about 46.1 µM), for the others: at the highest dose activity, negative = cytotoxicity, most hits filed as inhibitors; note: potency is the fitted concentration of half-maximal effect; % is set by controls: 0 for no effect and ±100 for the full control effect; nearly all actives have a fitted effect of over 70% in size
# TGFb CCL64 inh: qHTS for Inhibitors of TGF-b: CCL64 Cells Orthogonal Assay for Cherry Picks; shares compounds with TGFb inhibitor; CCL64 CAGA-GFP reporter, TGF-b stimulated, GFP fluorescence, 18 h; Potency, µM (series often up to 46.1 µM), without a hit: at the highest dose activity, negative = inhibition, hits mostly inhibitors; 41% of 1,600 active; note: potency is the fitted concentration of half-maximal effect; nearly all actives have a fitted effect of over 65% in size
# COP TGFb inh: qHTS for Inhibitors of TGF-b: Hit Validation in HepG2 Cells using COP promoter. Potency, µM (titrated, usually from 46.1 µM), for inactives: top-dose activity, negative = inhibition, actives largely listed as inhibitors. 3% of 1,600 active. shares compounds with TGFb inhibitor. HepG2 COP-GFP TGF-b reporter, GFP fluorescence, 18 h; cells stimulated by added recombinant TGF-beta; note: potency is the fitted concentration of half-maximal effect; nearly all actives have a fitted effect of over 70% in size
# * marks the source's active call; other numbers are inactive results; ? = inconclusive; · = no result shown. An excerpt weighted towards active compounds, which were near 19% of everything screened. Unless noted, calls come from the whole dose curve; as a rule, active = well fitted curve in the direction sought with a large enough effect; inconclusive = small, poorly fitted or top-dose-only effect, or another doubt; inactive = no such curve, though single readings can be large; an effect the other way counts as inactive or inconclusive.
SMILES,IL1B secr inh,TDP1 block,DT40 TDP1 CPT,TGFb inhibitor,DT40 TDP1 no CPT,HepG2 tox-1,TGFb CAGA inh,HepG2 tox-2,TGFb CCL64 inh,COP TGFb inh
Cc1nc2ncnn2c(C)c1CCC(=O)NCCc1ccccc1,3,7%,?,-7%,-27%,-7%,·,·,·,·
Cc1ccc(CC(=O)Nc2cc(C)ccn2)cc1,?,2%,1%,-11%,19%,-5%,·,·,·,·
OC1OC[C@@H](O)[C@@H](O)[C@@H]1O (some centres undefined),·,14%,·,·,·,·,·,·,·,·
Cc1ccc(SC2=C(N(C)C)C(=O)c3ccccc3C2=O)cc1,-64*,·,4.6µM*,10µM*,5.2µM*,-50%,?,-21%,21µM*,43%
O=C(Oc1c(CN2CCOCC2)cc(Cl)c2cccnc12)c1ccccc1,?,6%,?,2.8µM*,?,2.8µM*,-6%,?,?,4%
Cc1ccc(CN=C(N)Nc2nc(C)cc(C)n2)cc1,-52*,-5%,6.5µM*,16µM*,3.3µM*,-2%,15µM*,?,?,12%
O=C(O)Cc1c(Cl)ccc(Cl)c1Cl,·,9%,·,·,·,·,·,·,·,·
O=c1c2ccccc2nc(/C=C/c2ccc([N+](=O)[O-])o2)n1CCCO,-111*,-3%,0.58µM*,5.6µM*,1.2µM*,3.2µM*,3.3µM*,6.5µM*,5.8µM*,?
Cc1ccc([N+](=O)[O-])cc1CN1CCN(c2ncc(Cc3ccccc3)cn2)CC1,58,·,?,·,?,·,·,·,·,·
CCC(=O)Nc1c(S(=O)(=O)c2ccccc2)c2nc3ccccc3nc2n1C(C)c1ccccc1 (centres undefined),?,3%,?,13µM*,?,-21%,?,-21%,?,26%
O=C(CNc1ccc(Cl)c(C(F)(F)F)c1)N1CCN(S(=O)(=O)c2ccccc2)CC1,-30,·,?,13µM*,?,-8%,12µM*,-3%,-25%,-10%
CN(C)c1ccc(-c2csc(C(O)c3ccccc3)n2)cc1 (centres undefined),-15,·,?,3%,?,-21%,·,·,·,·
O=C(N/N=C/c1ccc(Br)s1)c1cccnc1,-5,-5%,-7%,-5%,-11%,-28%,·,·,·,·
CNc1nc(NCc2ccc(C)cc2C)c2sccc2n1,-8,·,18µM*,11µM*,6.5µM*,-7%,16µM*,?,?,68%
Clc1ncccc1OCc1ccccc1,9,·,-2%,4%,-16%,1%,·,·,·,·
N#Cc1cccc(C(=O)C(=O)N2CCC(Cc3ccccc3)CC2)c1,11,·,?,·,?,·,·,·,·,·
COc1ccc(C2C(C#N)=C(N)N(Nc3ccccc3)C3=C2C(=O)CC(C)(C)C3)cc1C (centres undefined),?,8%,-14%,11µM*,-16%,-1%,21µM*,-25%,?,21%
NC(=O)CC(NC(=O)c1ccccc1)c1ccc(N2CCC(Cc3ccccc3)CC2)c([N+](=O)[O-])c1 (centres undefined),-20,·,7.3µM*,6.3µM*,5.2µM*,-35%,23µM*,?,?,67%
O=c1[nH]c2ccccc2nc1/C=C/c1ccc(F)cc1,18,·,?,1%,?,-40%,·,·,·,·
C=C1CCN(C(Cc2ccccc2)C(=O)N2CCOCC2)S(=O)(=O)c2ccccc21 (centres undefined),·,2%,·,0%,·,5%,·,·,·,·
Cc1nn(-c2ccc(F)cc2)c(C)c1NS(=O)(=O)c1ccc2ccccc2c1,?,0%,?,10µM*,?,-30%,?,?,?,20%
CCOC(=O)C(Cc1ccccc1)C(=O)NCc1cccnc1 (centres undefined),-3,2%,-4%,-10%,-1%,4%,·,·,·,·
O=C(O)c1ccc(NC2=C/C(=N/S(=O)(=O)c3ccccc3)c3ccccc3C2=O)cc1,-97*,9%,2.6µM*,5.6µM*,3.7µM*,4µM*,6.5µM*,18µM*,12µM*,?
Cc1cc2cc(CNC(=O)CC(C)C)ccc2n1C,-15,6%,-7%,0%,1%,-22%,·,·,·,·
COc1cc(C(=O)NCCC(c2ccccc2)c2ccccc2)cc(OC)c1OC,-1,·,?,-6%,?,-2%,·,·,·,·

# Screening data (PubChem BioAssay)
